Consider 23 compounds from PubChem BioAssay (NCATS).

Unmarked numbers belong to inactive results. Records with an inconclusive call do not appear. Active and inactive are the calls of the source. Unless noted, calls come from the whole dose curve; as a rule, active = well fitted inhibition curve with a large enough effect; inconclusive = small, poorly fitted or top-dose-only effect; inactive = flat fitted curve, though single readings scatter.

Experiment [1] in a line: Drug repurposing screens with cells derived from glioblastoma tumor samples (AID 1345199). For activity, negative = cell killing: % is set by controls: 0 for no effect and ±100 for the full control effect. Note: nearly all actives have a fitted effect of over 40% in size. Note: potency is the fitted concentration of half-maximal effect. Particulars: GBM patient neurospheres viability, ATP luminescence, 48 h. The gist of the method: (§1)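 Four patient lines of CD133+ GBM neurospheres were screened at several concentrations; hits were retested in those lines plus three slower-growing GBM lines, using 48-hour treatment and ATP-based viability.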

Another experiment concerns astro (control astrocytes). Described as above. As to conditions: viability, ATP luminescence, 48 h; series mostly up to 45.9 µM. The procedure, abridged:
as §1

Experiment [2] concerns the target Nuclear receptor subfamily 1 group I member 2 (Rattus norvegicus) (UniProt Q9R1A7). As to the kind of experiment: qHTS assay for small molecule activators of the rat pregnane X receptor (rPXR) signaling pathway (AID 651751; call rule not given here; note: 0% is about no effect). Particulars: rPXR reporter cells, luciferase (One-Glo), 24 h. Background: In qHTS, concentration-response curves come from the screen itself.

The nature of experiment [3]: qHTS assay for small molecule activators of the human pregnane X receptor (PXR) signaling pathway (AID 720659; call rule not given here; note: 0% is about no effect). As to conditions: DPX-2 HepG2 CYP3A4-luciferase, 24 h; series mostly up to 92.3 µM.
[4] abbreviates: at 45.9 µM (top of the series), tumour line B.
The mark [5] stands for this setting: at 45.9 µM (top of the series), tumour line D.
Setting [6] is: at 46.1 µM (top of the series), tumour line C.
Where [7] appears, read: at 21.2 µM (top of the series), tumour line B.
Setting [8] is: at 21.2 µM (top of the series), tumour line D.
Where [9] appears, read: at 46 µM (top of the series), tumour line A.
Where [10] appears, read: at 20 µM (top of the series), tumour line C.

Nuclear receptor subfamily 1 group I member 2 (Rattus norvegicus), sequence (Q9R1A7 whole entry, looked up): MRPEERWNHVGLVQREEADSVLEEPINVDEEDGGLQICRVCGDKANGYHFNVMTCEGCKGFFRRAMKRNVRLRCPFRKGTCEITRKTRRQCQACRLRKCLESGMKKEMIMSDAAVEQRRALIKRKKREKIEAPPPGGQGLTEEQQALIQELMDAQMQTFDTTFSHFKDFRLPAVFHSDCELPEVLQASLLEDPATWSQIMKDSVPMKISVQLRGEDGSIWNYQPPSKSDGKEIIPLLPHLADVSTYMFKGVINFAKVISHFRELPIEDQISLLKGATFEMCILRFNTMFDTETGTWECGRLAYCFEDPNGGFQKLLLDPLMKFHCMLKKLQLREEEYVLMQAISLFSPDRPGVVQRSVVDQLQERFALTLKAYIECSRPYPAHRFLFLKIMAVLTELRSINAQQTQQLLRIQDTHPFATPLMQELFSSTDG

`CN(Cc1ccccc1)Cc1ccccc1`: the activity, negative = cell killing is -11.4% in experiment [1] (setting [4]), 6.3% in experiment [1] (setting [5]) and -21.1% in experiment [1] (setting [6]). For the same compound, in the experiment on astro, the Potency result was “inactive”.

Turning to `CC(CCc1ccc(O)cc1)NCC(O)c1ccc(O)cc1` (stereo not given), the activity, negative = cell killing in experiment [1] (setting [4]) is 1.78%; in experiment [1] (setting [5]) it was 4.34%; in experiment [1] (setting [6]) it was 2.7%. For the same compound, the Potency result in the experiment on astro was “inactive”.

On to `C[Se]CC[C@H](N)C(=O)O`, for which the figures for the activity, negative = cell killing in experiment [1] (setting [4]), in experiment [1] (setting [5]) and in experiment [1] (setting [6]) were -12.9%, -0.664% and -22.8%, respectively. For the same compound, the Potency result with astro is “inactive”.

In the case of `C[C@]12CCC(=O)C[C@@H]1CC[C@@H]1[C@@H]2CC[C@]2(C)C=CC[C@@H]12`, the activity, negative = cell killing in experiment [1] (setting [4]) was -7.67%; in experiment [1] (setting [5]), -11.4%. The Potency in experiment [1] (tumour line A) is 20 µM (active). Moreover, the Potency result in the experiment with astro was “inactive”.

As for `CC/C=C\C/C=C\C/C=C\C/C=C\C/C=C\CCCC(=O)O`, the activity, negative = cell killing in experiment [1] (setting [4]) is -9.54%; in experiment [1] (setting [5]) it was -0.692%; in experiment [1] (setting [6]), -8.93%. The Potency result with astro was “inactive”.

On to `Cc1cccc(C)c1NC(=O)NC1=CCCN1C`, for which the activity, negative = cell killing in experiment [1] (setting [4]) was -5.38%; in experiment [1] (setting [5]), -0.755%; in experiment [1] (setting [6]), 0.0506%. Moreover, in the experiment on astro, the Potency result is “inactive”.

With `Oc1cc(O)cc(O)c1`, the activity, negative = cell killing was -4.88% in experiment [1] (setting [4]), -12.8% in experiment [1] (setting [5]) and -10.5% in experiment [1] (setting [6]). The Potency entry in the experiment with astro was “inactive”.

For `CC12CCC(C1)C(C)(C)C2=O` (stereo not given), the activity, negative = cell killing is -4.04% in experiment [1] (setting [4]), -4.98% in experiment [1] (setting [5]) and 19.6% in experiment [1] (setting [6]). Also, in the experiment with astro, the Potency entry was “inactive”.

As to `CCOC(=O)Cc1ccc(-c2ccccc2)cc1`, the activity, negative = cell killing was -6.74% in experiment [1] (setting [4]), -7.57% in experiment [1] (setting [5]) and 36.2% in experiment [1] (setting [6]). Further, the Potency entry in the experiment with astro was “inactive”.

In the case of `O=C(CCCCCCCCCCCCC1CCCC1)Nc1ccc(S(=O)(=O)c2ccc(NC(=O)CCCCCCCCCCCCC3CCCC3)cc2)cc1`, the results for the activity, negative = cell killing in experiment [1] (setting [4]), in experiment [1] (setting [5]) and in experiment [1] (setting [6]) were 0.38%, -17.2% and -32.4%, respectively. Further, the Potency entry with astro is “inactive”.

With `CCCCC[C@H](O)/C=C/[C@H]1[C@H](O)CC(=O)[C@@H]1C/C=C\CCCC(=O)O`, the activity, negative = cell killing in experiment [1] (setting [4]) was -2.11%; in experiment [1] (setting [5]), -17.7%; in experiment [1] (setting [6]), -15.8%. In addition, the Potency entry with astro was “inactive”.

`COc1c(O[C@@H]2O[C@H](CO)[C@@H](O)[C@H](O)[C@H]2O)cc2c(c1OC)-c1ccc(SC)c(=O)cc1[C@@H](NC(C)=O)CC2`: the activity, negative = cell killing in experiment [1] (setting [7]) was -28.7%; in experiment [1] (setting [8]), -5.86%; in experiment [1] (at 21.3 µM (top of the series), tumour line A), -6.81%. Further, the Potency result in the experiment with astro is “inactive”.

With `CNC(=O)OCc1cccc(COC(=O)NC)n1`, the values for the activity, negative = cell killing in experiment [1] (setting [4]), in experiment [1] (setting [5]) and in experiment [1] (setting [9]) were -20.8%, 4.88% and -25.4%, respectively. Further, the Potency entry in the experiment with astro is “inactive”.

As for `O=c1[nH]c(=O)n([C@H]2C[C@H](O)[C@@H](CO)O2)cc1/C=C/Br`, the activity, negative = cell killing in experiment [1] (setting [4]) was -10.7%; in experiment [1] (setting [5]) it was -3.23%; in experiment [1] (setting [6]) it was -17.1%. For the same compound, in the experiment with astro, the Potency entry is “inactive”.

Regarding `CN1CCN(C(c2ccccc2)c2ccc(Cl)cc2)CC1` (stereo not given), the activity, negative = cell killing is 3.89% in experiment [1] (setting [10]) and -16.8% in experiment [1] (setting [7]). Also, in experiment [1] (tumour line A), the Potency was 11.2 µM (active). In the experiment on astro, the Potency entry was “inactive”.

As to `CCC(Cc1c(I)cc(I)c(O)c1I)C(=O)O` (stereo not given), the activity, negative = cell killing is -7.21% in experiment [1] (setting [4]), -2.81% in experiment [1] (setting [5]) and -17.6% in experiment [1] (setting [9]). In addition, in the experiment with astro, the Potency entry was “inactive”.

Turning to `NC(=O)[C@H]1O[C@@H](O)[C@H](O)[C@@H](O)[C@@H]1O`, the activity, negative = cell killing in experiment [1] (setting [4]) is -7.58%; in experiment [1] (setting [5]), -15.7%; in experiment [1] (setting [6]) it was -23.5%. For the same compound, the Potency result with astro is “inactive”.

For the compound `CO/N=C(\C(=O)N[C@@H]1C(=O)N2C(C(=O)[O-])=C(C[n+]3ccc(N)n3CCO)CS[C@H]12)c1csc(N)n1`, the activity, negative = cell killing in experiment [1] (setting [4]) is -6.9%; in experiment [1] (setting [5]), -6.66%; in experiment [1] (setting [6]), -25.8%. Also, in the experiment with astro, the Potency result is “inactive”.

Take `COC1[C@@H](O[C@@H]2O[C@H](C)[C@@H](O[C@H]3C[C@@](C)(O)[C@H](OC(=O)CC(C)C)[C@H](C)O3)[C@H](N(C)C)[C@H]2O)[C@@H](CC=O)C[C@@H](C)[C@@H](O)/C=C/C=C/C[C@@H](C)OC(=O)C[C@H]1OC(C)=O` (stereo not given in full): the values for the activity, negative = cell killing in experiment [1] (setting [10]), in experiment [1] (setting [7]) and in experiment [1] (setting [8]) were -1.06%, -12.1% and -12.4%, respectively. Also, in the experiment with astro, the Potency result was “inactive”.

On to `CC12CCC(C[N+](C)(CCC[N+](C)(C)C)C1)C2(C)C` (stereo not given), for which the activity, negative = cell killing in experiment [1] (setting [4]) was -11.8%; in experiment [1] (setting [5]), -25.7%; in experiment [1] (setting [6]) it was 21.9%. The Potency result in the experiment on astro is “inactive”.

Consider `CCCCCCCCCCCCCCCCCC(=O)OC[C@@H](O)[C@H]1OC[C@H](O)[C@H]1O`, for which the figures for the activity, negative = cell killing in experiment [1] (setting [4]), in experiment [1] (setting [5]) and in experiment [1] (setting [6]) were 3.83%, 2.86% and -1.68%, respectively. Moreover, the Potency result in the experiment with astro is “inactive”. The max response in experiment [2] is 2.96%.

For the compound `CNC(=O)[C@H](Cc1c[nH]c2ccccc12)NC(=O)[C@@H](CC(=O)NO)CC(C)C`, the activity, negative = cell killing in experiment [1] (setting [4]) was -23.5%; in experiment [1] (setting [5]), -19.3%; in experiment [1] (setting [6]) it was -23.8%. Also, the Potency entry in the experiment on astro is “inactive”.

Regarding `CO[C@@H]1[C@H](OC(=O)/C=C/C=C/C=C/C=C/C(=O)O)CC[C@]2(CO2)[C@H]1[C@@]1(C)O[C@@H]1CC=C(C)C`, the activity, negative = cell killing in experiment [1] (setting [4]) is 2.14%; in experiment [1] (setting [5]), -9.21%; in experiment [1] (setting [6]), 4.82%. In the experiment on astro, the Potency result was “inactive”. Also, in experiment [2], the max response was -5.29%. Also, the result in experiment [3] was inactive.
